# Results as given in PubChem BioAssay (NCATS).
# Unmarked numbers belong to inactive results. A call without a number means that no potency is given here. Calls of active or inactive are those of the source. Calls come from the whole dose curve; as a rule, active = well fitted inhibition curve with a large enough effect; inconclusive = small, poorly fitted or top-dose-only effect; inactive = flat fitted curve, though single readings scatter.
# Tested on: Nanoluciferase (engineered Oplophorus gracilirostris luciferase)
# Experiment: Primary Nanoluciferase (NLuc) qHTS assay for identification of artifact compounds. (AID 1845222);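 note: NLuc secreted into diluted conditioned medium of S16 cells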
# Conditions: NLuc-conditioned medium, Nano-Glo luminescence, 5 min; series mostly up to 54.1 µM
# Summary of the method: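 qHTS format, against NLuc in S16 cell-conditioned medium. Nano-Glo substrate 1:100 was added after 15 min at room temperature. Luminescence was taken after a further 5 min.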
SMILES,Potency,"activity, negative = inhibition"
COc1ccc(-c2csc(NC(=O)[C@H]3CCCCN3S(=O)(=O)c3ccc(C)cc3)n2)cc1,inactive,
O=C(O)C1=CO[C@@H](O[C@@H]2O[C@H](CO)[C@@H](O)[C@H](O)[C@H]2O)[C@@H]2C(CO)=CC[C@H]12,inactive,
C=C1C(=O)O[C@H]2/C=C(/C)[C@@H](OC(C)=O)C/C=C(\C)C[C@@H](OC(=O)/C(=C/C)COC(=O)/C(=C/C)CO)[C@@H]12,inactive,
Oc1ccc(-c2cnc3ccc(NCc4ccco4)nn23)cc1,inactive,
COC(=O)c1cc2c(C(F)(F)F)cc(-c3ccccc3)cc2n1O,inactive,
COc1cc(OC)c2c(=O)[nH]c(-c3cc(C)c(OCCO)c(C)c3)nc2c1,inactive,
C=C1C(=O)OC2C1CCC1(C)C(O)CC=C(C)C21 (stereo not given),inactive,
CO[C@H]1[C@@H](O)[C@H](O[C@H]2CC[C@@]3(C)C(CCC4C3CC[C@]35COC6(COC(=O)C6)C3CCC45O)C2)O[C@@H](C)[C@@H]1OC1OC(CO)C(OC2OC(CO)C(O)C(O)C2O)C(O)C1O (stereo not given in full),,-0.128% [at 11.6 µM]
Fc1ccc(-c2cncc(CN3CCN(c4cccc5c4OCCO5)CC3)c2)cc1,inactive,
CC(C)C[C@H](C(=O)O)c1cc(-c2ccc(C(F)(F)F)cc2)cc(-c2ccc(C(F)(F)F)cc2)c1,inactive,
COc1cc(/C=C2\CC[C@H]3COC[C@@H](c4cc(F)c(F)c(F)c4)N3C2=O)ccc1-n1cnc(C)c1,inactive,
CC(C)(CNC(=O)c1cccc(-c2noc(C(F)(F)F)n2)c1)c1coc(-c2ccccc2)n1,inactive,
C=C1CC[C@@H]2[C@](C)(CO)[C@H](O)CC[C@@]2(C)[C@@H]1CC(=O)C1=CCOC1=O,inactive,
O=C(Nc1ccc(C(O)(C(F)(F)F)C(F)(F)F)cc1)c1ccc(C(F)(F)F)cc1,inactive,
COC1=CC(=O)O/C1=C(/OC)[C@@H]1O[C@H]1c1ccccc1,inactive,
COc1ccc(C2(N(C)C(=O)c3ccc(NC(=O)c4ccco4)cc3)CCOCC2)cc1,inactive,
C[C@@H]1CC[C@]2(C(=O)O)CC[C@]3(C)C(=CCC4[C@@]5(C)CC[C@H](O)[C@](C)(C(=O)O)C5CC[C@]43C)C2[C@]1(C)O (stereo not given in full),inactive,
CN(C)c1ccnc2sc3c(=O)n(N4CCCCCC4)cnc3c12,inactive,

SMILES,Potency,"activity, negative = inhibition"
COCCCNC(=O)c1ccc(Cn2c(=O)c3ccccc3n(Cc3ccc(C(C)C)cc3)c2=O)cc1,inactive,
O=C(Nc1ccc(Cl)cc1)c1ccccc1NCc1ccncc1,inactive,
C[C@@H]1C[C@H]2O[C@@]3(O[C@@H]2C(C)(C)O)C(O)[C@@]2(C)C4CCC5C(C)(C)[C@@H](O[C@H]6OC[C@H](O)[C@@H](O)[C@@H]6O)CC[C@@]56C[C@@]46CC[C@]2(C)C13 (stereo not given in full),inactive,
CC(=O)C=C=C1C(C)(C)CC(O)CC1(C)O[C@@H]1O[C@H](CO[C@H]2OC[C@](O)(CO)[C@H]2O)[C@@H](O)[C@H](O)[C@H]1O (stereo not given in full),inactive,
Nc1ncnc2c1c(-c1ccc(Cl)cc1)nn2-c1cccc(-c2cnnn2Cc2cccc(-c3ccccc3)c2)c1,inactive,
Cc1nc(C(=O)N2CCC[C@H]2Cc2nnc(-c3ccccc3)o2)c(-c2ccccc2F)s1,inactive,
COc1cc2ncnc(Nc3cccc(I)c3)c2cc1OC,inactive,
C=C1C(=O)O[C@@H]2[C@H]1CC(=O)[C@H](C)[C@@](O)(C(=O)/C=C/C)[C@H]2OC(=O)C(C)CC (stereo not given in full),inactive,
CCC(CC)(NC(=O)C(C)C)C(=O)N[C@@H](CCCN=C(N)N)C(=O)NC1(C(=O)NC(c2ccc(F)cc2)c2ccc(F)cc2)CCCC1,inactive,
C=C1CCC2C(C)(C)CCCC2(C)C1CC/C(C)=C\CO (stereo not given),inactive,
CCc1ccccc1OC[C@@H](O)CN[C@H]1CCCc2ccccc21,inactive,
COc1cc(-c2nc(N[C@H](CO)Cc3ccccc3)ccc2C(=O)NCCOc2ccccc2)cc(OC)c1OC,inactive,
CC(C)(C)Sc1c(CC(C)(C)C(=O)O)n(Cc2ccc(Cl)cc2)c2ccc(OCc3ccc4ccccc4n3)cc12,inactive,
CC(=O)O[C@H]1CC2C(COC(=O)CC(C)C)=CO[C@@H](OC(=O)CC(C)C)C2[C@]12CO2 (stereo not given in full),inactive,
O=C1COc2nccc(-c3ccccc3F)c2CN1Cc1cc(C(F)(F)F)cc(C(F)(F)F)c1,inactive,
CC(C)(O)c1ccn2c(-c3ccc(F)c(-c4ccc(F)cc4C#N)c3)cnc2c1F,inactive,
C[C@@H](Nc1ncnc2[nH]c(-c3ccc(O)cc3)cc12)c1ccccc1,inactive,
